Rows were chosen to be rich in hits. Some 2.4% of all compounds tested hit in one or more screens of this group.
D2 PAM-1 – potentiates the human D2 dopamine receptor allosterically; DiscoveRx D2 beta-arrestin cells, luminescence, 90 min; 100% = 57 uM dopamine signal; AID 624464; potentiation, % (no concentration beside the values); 360,000 compounds, 0.23% hits; in the data active = potentiation above about 50%; inconclusive = mostly about 30% to 49%
Target sequence (P14416 whole entry, looked up): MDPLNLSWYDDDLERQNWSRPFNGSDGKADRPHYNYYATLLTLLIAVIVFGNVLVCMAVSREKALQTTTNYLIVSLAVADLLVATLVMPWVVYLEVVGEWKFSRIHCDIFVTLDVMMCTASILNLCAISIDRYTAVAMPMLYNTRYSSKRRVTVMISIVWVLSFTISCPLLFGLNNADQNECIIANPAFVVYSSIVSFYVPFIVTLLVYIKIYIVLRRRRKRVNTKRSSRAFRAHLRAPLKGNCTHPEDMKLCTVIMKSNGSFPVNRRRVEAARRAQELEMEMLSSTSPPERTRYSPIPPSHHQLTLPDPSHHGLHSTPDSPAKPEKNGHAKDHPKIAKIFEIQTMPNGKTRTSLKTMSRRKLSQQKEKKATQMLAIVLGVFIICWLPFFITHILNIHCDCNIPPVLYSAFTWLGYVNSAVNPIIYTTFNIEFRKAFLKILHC
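PathHunter D2 cells, attached overnight at 37 deg C, received compound in DMSO plus dopamine at EC20 (50 nM final) for 90 min at 37 deg C. Beta-arrestin recruitment was read as luminescence after 1 h with detection reagent at ambient temperature.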
D2 PAM-2 – positive allosteric modulators of human D2 dopamine receptor | P14416 | HEK293 T-REx D2, calcium flux, EC20 dopamine potentiation | potentiation, % at 10 µM | 340,000 compounds, 0.34% hits;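 active = potentiation over 3 SD above the plate norm, cut at about 30% in these data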
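Tetracycline-induced HEK293 T-REx cells force-coupled to calcium signalling expressed D2; compounds were pin-added after a 10 s baseline, read kinetically 180 s, then an EC20 dopamine challenge followed with a further 180 s calcium read.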
D2 antag – D2 dopamine receptor (human) antagonism; P14416; HEK293 TREx D2 cells, calcium flux, dopamine EC80; inhibition, % at 10 µM; 340,000 compounds, 2% hits; in the data active = inhibition above about 30%; inactive = below that, where a call was filed
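HEK293 T-REx D2 cells, tet-induced, calcium dye no-wash. Cpd pintool add, 180 s kinetic, then EC80 DA, 180 s kinetic. Ca flux read.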
D2 ag-1 – agonists of human D2 dopamine receptor | P14416 | HEK293 T-REx D2 cells, calcium flux agonist mode | activation, % at 2 µM | 340,000 compounds, 0.53% hits | AID 485358;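 active = activation over 3 SD above normal in the single-dose calcium agonist read, cut at about 30% in these data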
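Calcium-flux readout, 1 cycle/sec over 180 s following compound pin transfer, in inducible HEK293 Trex D2 cells (force-coupled); dopamine controls included. Positive calcium responses during this window marked compounds as potential agonists.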
D2 ag-2 – activates the human D2 dopamine receptor | P14416 | DiscoveRx PathHunter D2 beta-arrestin, luminescence, 90 min; 100% = 57 uM dopamine signal | activation, % (test concentration not listed) | 360,000 compounds, 0.084% hits | AID 624465; in the data active = activation above about 40%; inconclusive = between about 15% and that limit
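Agonist mode: compounds alone added to overnight-plated D2 PathHunter cells for 90 min at 37 C, with 57 uM final dopamine (EC100) defining full response. Beta-arrestin recruitment detected by chemiluminescent reagent, read after 1 h at ambient temperature.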
D3 ag – confirmation of human D3 dopamine receptor agonists, beta-arrestin; DiscoveRx D3 beta-arrestin cells, luminescence, 90 min; shares compounds with D2 ag-1; Potency, µM (series often up to 76.9 µM), hits mostly activators; AID 720506; 2,300 compounds, 4% hits; note: nearly all actives have a fitted effect of over 70% in size
D2 ag-3 – D2 receptor agonism, beta-arrestin counterscreen | shares compounds with D2 ag-1 | DiscoveRx PathHunter D2 beta-arrestin, luminescence, 90 min; response scale: percent relative to full dopamine signal | Potency, µM (highest dose often 76.9 µM), usual class: activators | 2,300 compounds, 5.9% hits | AID 720507; note: nearly all actives have a fitted effect of over 70% in size
Each line names hits and unclear results; the compound was inactive in the other large screens (follow-up assays come after a bar, where shown). Unless noted, calls come from the whole dose curve; as a rule, active = well fitted activation curve with a large enough effect; inconclusive = small, poorly fitted or top-dose-only effect; inactive = flat fitted curve, though single readings scatter.

COc1ccc(OC)c(CNc2ccc([N+](=O)[O-])cc2C)c1	D2 ag-1 57.0 | D3 ag inactive | D2 ag-3 inactive
Cc1ccc2c(CC(=O)Nc3c(C(=O)Nc4cccc(Cl)c4)oc4ccccc34)coc2c1C	none (no result: D2 PAM-1, D2 antag, D2 ag-2)
COc1ccc(NC(=O)c2nc3nc(C)cc(C(F)F)n3n2)cc1OC	none
CCN(C(=O)c1nn(-c2ccc(OC)c(Cl)c2)c(=O)c2c1c1ccccc1n2C)c1cc(OC)ccc1OC	none (no result: D2 PAM-1, D2 antag, D2 ag-2)
COc1ccccc1CNC(=O)c1c[nH]c2ccc(S(=O)(=O)Nc3cc(C)cc(C)c3)cc2c1=O	none (no result: D2 PAM-1, D2 antag, D2 ag-1, D2 ag-2)
COc1cccc(-c2csc(-c3c(N)c(C(=O)c4ccccc4)n4ccccc34)n2)c1	none (no result: D2 PAM-1, D2 antag, D2 ag-2)
Cc1ccccc1CN1CCc2nc(Nc3ccc4c(c3)OCCO4)ncc2C1	none (no result: D2 PAM-1, D2 PAM-2, D2 antag, D2 ag-2)
COc1cc(/C=C(\C#N)c2nc3ccccc3[nH]2)ccc1OCc1cccc(C(F)(F)F)c1	none (no result: D2 PAM-1, D2 antag, D2 ag-2)
CCOc1ccc(CCNC(=O)c2ccc3nc(N4CCOCC4)sc3c2)cc1OCC	none | D3 ag inactive | D2 ag-3 inactive
COc1ccc(NC(=O)COC(=O)Cn2cnc3ccccc3c2=O)cc1OC	none
O=S(=O)(c1ccc(NC(=S)N/N=C/c2c3ccccc3cc3ccccc23)cc1)N1CCOCC1	none | D3 ag inactive | D2 ag-3 inactive
COc1ccc(Cn2c(C(=O)O)c(CNCCc3ccccc3Cl)c3ccc(C)cc32)cc1	none (no result: D2 PAM-1, D2 antag, D2 ag-2)
O=C1CC(c2ccccc2)NN1 (configuration not stated)	none | D3 ag inactive | D2 ag-3 inactive
CCc1ccc(NC(=O)CSc2nc3ncccc3[nH]2)cc1	none (no result: D2 PAM-1, D2 antag, D2 ag-2)
O=C(NCCCN1CCCC1=O)c1ccc(NS(=O)(=O)c2ccc(F)cc2)cc1	none | D3 ag inactive | D2 ag-3 inactive
CCOC(=O)CC1=C(C(=O)OCC)C(c2cccnc2)C(C#N)=C(N)O1 (configuration not stated)	none
Cn1c(N2CCN(c3ccccn3)CC2)nc2c1c(=O)n(Cc1ccc(Cl)cc1)c(=O)n2C	D2 antag 49, D2 ag-1 47 | D3 ag inactive | D2 ag-3 inconclusive
COc1ccc(C)cc1NC(=O)CCN1CCN(C/C=C/c2ccccc2)CC1	D2 antag 68, D2 ag-1 70 | D3 ag inactive | D2 ag-3 inconclusive
CCOC(=O)[C@H]1[C@H]2COc3cc(OC)ccc3[C@@H]2N2C(=O)CN(Cc3ccco3)C(=O)[C@@]12C	none | D3 ag inactive | D2 ag-3 inactive
Cc1ccc(OCC(=O)NCC(=O)OCc2cc(=O)n3nc(CC(C)C)sc3n2)cc1	none (no result: D2 PAM-1, D2 antag, D2 ag-2)
COc1ccccc1N1CCN(CCCCOc2cccc3ccccc23)CC1	D2 antag 73, D2 ag-1 35 | D3 ag inactive | D2 ag-3 inactive
CC(=O)c1ccc(OCC(O)CN2CCc3ccccc3C2)cc1 (configuration not stated)	D2 ag-1 43.2 | D3 ag inactive | D2 ag-3 inactive
CSc1nnc2[nH]c(=O)cc(C)n12	none (no result: D2 PAM-1, D2 PAM-2, D2 antag, D2 ag-2)
COc1ccc(NC(=O)N2CCN(S(=O)(=O)c3ccc4c(ccn4C)c3)CC2)cc1OC	none (no result: D2 PAM-1, D2 antag, D2 ag-2)
COc1cccc(Cn2c(Oc3cc(C)cc(C)c3)nc3c2c(=O)n(C)c(=O)n3C)c1	none (no result: D2 PAM-1, D2 antag, D2 ag-2)
CN(Cc1ccccc1)C(=O)c1ccc(NC(=O)Cc2cccc(NC(=O)C3CCN(C(=O)C4CCC4)CC3)c2)cc1	none | D3 ag inactive | D2 ag-3 inactive
Cn1c(SCC(=O)c2ccc(F)cc2)nnc1-c1ccccc1Br	none (no result: D2 PAM-1, D2 antag, D2 ag-2)
CC(SCc1cc(=O)n2c([nH]c3ccccc32)c1C#N)C(=O)O (configuration not stated)	none
COc1ccc(CN2C(=O)C(C)N(C(=O)c3c(F)cccc3F)c3ccccc32)cc1 (configuration not stated)	none | D3 ag inactive | D2 ag-3 inactive
O=C(Nc1ccccc1)c1cc(-n2cnnc2)ccc1Cl	none (no result: D2 PAM-2, D2 antag, D2 ag-1)
